“And” between values parts separate entries of the source, which are not always exact repeats. Equal entries are not always repeated. Inconclusive results are not listed. The source made the active and inactive calls. How the source made its calls, unless noted: active means hit-call score of the fitted dose curve at least 0.9, where 1 is the maximum; inactive means score below 0.9.
Tests used:
[1] = ATG_NF_kB_CIS: Attagene CIS-FACTORIAL HepG2 Assay for human Nuclear Factor Kappa B (NF-kB) (AID 2282991); conditions: HepG2 Attagene cis-factorial NF-kB reporter mRNA; actives raise or lower the signal
In short: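 Fluorescence of labelled RT-PCR products separated by capillary electrophoresis gives reporter mRNA levels from transfected HepG2 cells exposed 24 h; values are fitted in both directions relative to DMSO.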

[2] = ATG_NRF2_ARE_CIS: Attagene CIS-FACTORIAL HepG2 Assay for human Nuclear Factor Erythroid 2 Related Factor 2 (NFR2) response to Antioxidant Response Elements (ARE) (AID 2282992); conditions: HepG2 Attagene ARE/NRF2 reporter, transcription factor activity; actives raise or lower the signal
In short: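 Endogenous transcription factor activity in human liver HepG2 cells is tracked via a cis-element-driven reporter within a multiplexed set. mRNA induction is read by RT-PCR and capillary electrophoresis after 24 h, with DMSO as baseline.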

[3] = ATG_Oct_MLP_CIS: Attagene CIS-FACTORIAL HepG2 Assay for human Octamer-Binding Transcription Factor (Oct) (AID 2282993); conditions: HepG2 Attagene cis-factorial Oct reporter, mRNA; actives raise or lower the signal
In short: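 HepG2 cells transiently transfected with cis-promoter-driven multiplexed reporter transcription units, dosed for 24 h. Reporter mRNA quantified by RT-PCR, fluorescent labelling, HpaI digestion and capillary electrophoresis; bidirectional fits versus DMSO baseline.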

[4] = biological target: Cellular tumor antigen p53 (Homo sapiens) (UniProt P04637); assay: ATG_p53_CIS: Attagene CIS-FACTORIAL HepG2 Assay for human p53 Transcription Factor (AID 2282994); conditions: HepG2 p53 cis-element reporter, Attagene mRNA; actives raise or lower the signal
Cellular tumor antigen p53 (Homo sapiens), sequence (P04637 whole entry, looked up, the tested form may be a part): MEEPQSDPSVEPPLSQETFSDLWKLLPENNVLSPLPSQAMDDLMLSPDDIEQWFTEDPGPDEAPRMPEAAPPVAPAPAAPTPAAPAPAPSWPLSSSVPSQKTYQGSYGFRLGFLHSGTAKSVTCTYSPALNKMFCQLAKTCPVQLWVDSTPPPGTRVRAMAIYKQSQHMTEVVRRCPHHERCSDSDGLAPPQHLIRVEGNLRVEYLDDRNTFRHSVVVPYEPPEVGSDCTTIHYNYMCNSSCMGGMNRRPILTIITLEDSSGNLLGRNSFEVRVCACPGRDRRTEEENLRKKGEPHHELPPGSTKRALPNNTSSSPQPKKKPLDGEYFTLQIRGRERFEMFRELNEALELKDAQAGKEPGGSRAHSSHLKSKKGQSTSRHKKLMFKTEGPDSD
In short: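 Steps: transfect HepG2 with multiplexed cis reporter constructs; dose chemicals 24 h; extract RNA, reverse-transcribe, PCR-amplify reporter sequences; FAM-label, HpaI-digest, resolve fragments by CE. Activity fitted both directions relative to DMSO.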

[5] = biological target: human Peroxisome Proliferator-activated Receptor alpha (PPARa), PPARA (gene 5465) (UniProt Q07869); assay: ATG_PPARa_TRANS: Attagene TRANS-FACTORIAL HepG2 Assay for human Peroxisome Proliferator-activated Receptor alpha (PPARa) (AID 2283001; active means hit-call score of the fitted dose curve at least 0.9, where 1 is the maximum;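 on AC50: potency for gain of reporter signal over DMSO so agonist or activator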)
human Peroxisome Proliferator-activated Receptor alpha (PPARa), PPARA (gene 5465), sequence (Q07869 whole entry, looked up, the tested form may be a part): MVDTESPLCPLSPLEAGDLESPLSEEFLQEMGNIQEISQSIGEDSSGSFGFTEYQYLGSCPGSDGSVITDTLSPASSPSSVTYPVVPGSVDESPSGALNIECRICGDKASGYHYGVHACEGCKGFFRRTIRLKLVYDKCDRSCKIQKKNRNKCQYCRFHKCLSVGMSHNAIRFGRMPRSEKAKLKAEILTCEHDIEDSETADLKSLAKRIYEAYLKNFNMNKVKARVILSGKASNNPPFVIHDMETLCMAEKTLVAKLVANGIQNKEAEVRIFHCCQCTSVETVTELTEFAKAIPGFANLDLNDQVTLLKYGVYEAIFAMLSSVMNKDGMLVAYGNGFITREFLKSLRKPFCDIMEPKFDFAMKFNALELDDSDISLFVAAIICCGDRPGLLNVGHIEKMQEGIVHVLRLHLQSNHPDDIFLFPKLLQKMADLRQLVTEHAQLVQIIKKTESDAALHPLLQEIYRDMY
In short: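 Transfected HepG2 cells treated with test chemical for 24 h. RNA isolated, reverse-transcribed with oligo(dT), PCR-amplified, FAM-labelled and HpaI-digested. Fragments sized by capillary electrophoresis; gain-of-signal fit relative to DMSO.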

[6] = biological target: human Peroxisome Proliferator-activated Receptor delta (PPARd), PPARD (gene 5467) (UniProt Q03181); assay: ATG_PPARd_TRANS: Attagene TRANS-FACTORIAL HepG2 Assay for human Peroxisome Proliferator-activated Receptor delta (PPARd) (AID 2283002; active means hit-call score of the fitted dose curve at least 0.9, where 1 is the maximum)
human Peroxisome Proliferator-activated Receptor delta (PPARd), PPARD (gene 5467), sequence (Q03181 whole entry, looked up, the tested form may be a part): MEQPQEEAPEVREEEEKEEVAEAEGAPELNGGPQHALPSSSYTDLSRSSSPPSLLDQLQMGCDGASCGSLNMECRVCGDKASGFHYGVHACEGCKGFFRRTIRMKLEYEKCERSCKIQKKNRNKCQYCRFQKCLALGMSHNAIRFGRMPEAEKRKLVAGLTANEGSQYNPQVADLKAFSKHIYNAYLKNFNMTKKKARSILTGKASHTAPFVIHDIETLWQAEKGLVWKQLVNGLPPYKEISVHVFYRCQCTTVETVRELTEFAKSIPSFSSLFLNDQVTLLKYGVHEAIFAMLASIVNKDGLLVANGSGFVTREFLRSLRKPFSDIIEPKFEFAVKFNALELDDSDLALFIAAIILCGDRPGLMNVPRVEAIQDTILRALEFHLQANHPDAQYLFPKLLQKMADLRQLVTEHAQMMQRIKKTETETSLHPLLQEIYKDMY
In short: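 Read-out is induced reporter mRNA, quantified by RT-PCR with fluorescent labelling and capillary electrophoresis after 24 h dosing. Cells are HepG2 transiently carrying multiple GAL4-UAS reporter units driven by exogenous NR-GAL4 chimeras; DMSO serves as baseline.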

[7] = BSK_3C_TissueFactor: BioMAP Diversity Plus: 3C Assay for Tissue Factor Biomarker Activity (AID 2282997); conditions: BioMAP 3C HUVEC, tissue factor biomarker readout; actives raise or lower the signal
In short: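 Cells used were primary human umbilical vein endothelial cells. They were dosed with chemical, and after 24 h Tissue Factor was quantified by ELISA. Curves were fitted bidirectionally with DMSO as baseline.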

[8] = BSK_3C_VCAM1: BioMAP Diversity Plus: 3C Assay for Vascular cell adhesion molecule 1 (VCAM1) Biomarker Activity (AID 2282999); conditions: BioMAP 3C HUVEC, VCAM1 ELISA, cytokine-stimulated; actives raise or lower the signal
In short: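 Activity fitted in both directions relative to DMSO, with ELISA measurement of the surface marker on primary HUVEC (3C) at 24 h post-treatment; parallel SRB staining (0.1% SRB, TCA-fixed, 560 nm) flagged overt cytotoxicity.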

[9] = BSK_4H_Eotaxin3: BioMAP Diversity Plus: 4H Assay for Eotaxin 3 Biomarker Activity (AID 2283000); conditions: primary human endothelial cells (HUVEC); actives raise or lower the signal;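 further: CCL26 protein level quantified by ELISA in parallel with SRB cytotoxicity check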
In short: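 Endothelial primary cells (human umbilical vein) exposed to compound for 24 h. ELISA detection of Eotaxin-3.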

## COC(=O)C(F)(F)C(F)(F)C(F)(F)F
[1]
  outcome: inactive
[2]
  outcome: inactive
[3]
  outcome: inactive
[4]
  outcome: inactive
[5]
  outcome: inactive
[6]
  outcome: inactive

## CCCCCCc1ccc(N)cc1
[1]
  outcome: inactive
[2]
  AC50: 2.51 µM (active)
[3]
  outcome: inactive
[4]
  AC50: 6.32 µM (active)
[5]
  outcome: inactive
[6]
  outcome: inactive

## O=S(=O)(c1ccc(OCc2ccccc2)cc1)c1ccccc1O
[1]
  outcome: inactive
[2]
  AC50: 8.89 µM (active)
[3]
  AC50: 31.9 µM (active)
[4]
  AC50: 33.4 µM (active)
[5]
  outcome: inactive
[6]
  outcome: inactive

## C[N+](C)(CCCNS(=O)(=O)CCC(F)(F)C(F)(F)C(F)(F)C(F)(F)C(F)(F)C(F)(F)F)CC(=O)[O-]
[1]
  outcome: inactive
[2]
  AC50: 0.00659 µM (active)
[3]
  outcome: inactive
[4]
  outcome: inactive
[5]
  outcome: inactive
[6]
  outcome: inactive

## CCOC(C)=O
[1]
  outcome: inactive
[2]
  outcome: inactive
[3]
  outcome: inactive
[4]
  outcome: inactive
[5]
  outcome: inactive
[6]
  outcome: inactive

## COC(=O)CC(C(C)=O)C(=O)OC (stereo not given)
[1]
  outcome: inactive
[2]
  outcome: inactive
[3]
  outcome: inactive
[4]
  outcome: inactive
[5]
  outcome: inactive
[6]
  outcome: inactive

## C[C@]12CC[C@@H]3c4ccc(O)cc4CC[C@H]3[C@@H]1CC[C@@H]2OC(=O)CCC1CCCC1
[1]
  outcome: inactive
[2]
  AC50: 21.5 µM (active)
[3]
  outcome: inactive
[4]
  outcome: inactive
[5]
  outcome: inactive
[6]
  outcome: inactive

## CC1COCc2cc3c(cc21)C(C)(C)C(C)C3(C)C (stereo not given)
[1]
  AC50: 166 µM (active)
[2]
  AC50: 41.2 µM (active)
[3]
  outcome: inactive
[4]
  outcome: inactive
[5]
  outcome: inactive
[6]
  outcome: inactive

## Cc1cncc(C)c1
[1]
  outcome: inactive
[2]
  outcome: inactive
[3]
  outcome: inactive
[4]
  outcome: inactive
[5]
  outcome: inactive
[6]
  outcome: inactive

## CC(=O)Nc1ccc(S(N)(=O)=O)cc1
[1]
  outcome: inactive
[2]
  outcome: inactive
[3]
  outcome: inactive
[4]
  outcome: inactive
[5]
  outcome: inactive
[6]
  outcome: inactive

## CCCCCCCCCCCC[N+](C)(C)CCCCCCCCCCCC
[1]
  outcome: inactive
[2]
  AC50: 10.4 µM (active)
[3]
  AC50: 5.23 µM (active)
[4]
  AC50: 10.4 µM (active)
[5]
  outcome: inactive
[6]
  outcome: inactive

## O=C(F)C(F)(F)C(F)(F)C(F)(F)C(F)F
[1]
  outcome: inactive
[2]
  outcome: inactive
[3]
  outcome: inactive
[4]
  outcome: inactive
[5]
  outcome: inactive
[6]
  outcome: inactive

## FC(F)=C(F)C(F)(F)C(F)(F)C(F)(F)C(F)F
[1]
  outcome: inactive
[2]
  outcome: inactive
[3]
  outcome: inactive
[4]
  outcome: inactive
[5]
  outcome: inactive
[6]
  outcome: inactive

## O=C(c1cc(O)c(O)c(O)c1)c1ccc(O)c(O)c1O
[1]
  outcome: inactive
[2]
  outcome: inactive
[3]
  outcome: inactive
[4]
  AC50: 100 µM (active)
[5]
  outcome: inactive
[6]
  outcome: inactive

## FC(F)(F)C1(F)C(F)(F)C(F)(F)C(F)(F)C(F)(C(F)(F)F)C1(F)F (stereo not given)
[1]
  outcome: inactive
[2]
  outcome: inactive
[3]
  outcome: inactive
[4]
  outcome: inactive
[5]
  outcome: inactive
[6]
  outcome: inactive

## OCC1CCC(CO)CC1 (stereo not given)
[1]
  outcome: inactive
[2]
  outcome: inactive
[3]
  outcome: inactive
[4]
  outcome: inactive
[5]
  outcome: inactive
[6]
  outcome: inactive

## COC(O)c1ccccc1 (stereo not given)
[1]
  outcome: inactive
[2]
  outcome: inactive
[3]
  outcome: inactive
[4]
  outcome: inactive
[5]
  outcome: inactive
[6]
  outcome: inactive

## CCCCc1ccc2ccccc2c1S(=O)(=O)O
[1]
  outcome: inactive
[2]
  AC50: 8.84 µM (active)
[3]
  outcome: inactive
[4]
  outcome: inactive
[5]
  outcome: inactive
[6]
  outcome: inactive

## CCCCCCC(C)(C)C(=O)O
[1]
  outcome: inactive
[2]
  AC50: 117 µM (active)
[3]
  outcome: inactive
[4]
  outcome: inactive
[5]
  AC50: 18 µM (active)
[6]
  outcome: inactive

## CCC1CO1 (stereo not given)
[1]
  outcome: inactive
[2]
  outcome: inactive
[3]
  outcome: inactive
[4]
  outcome: inactive
[5]
  outcome: inactive
[6]
  outcome: inactive

## O=c1cc(-c2ccccc2)oc2ccc3ccccc3c12
[1]
  outcome: inactive
[2]
  AC50: 182 nM (active) and 134 nM (active)
[3]
  outcome: inactive
[4]
  outcome: inactive
[5]
  outcome: inactive
[6]
  outcome: inactive

## FC(F)(F)N1C(F)(F)C(F)(F)OC(F)(F)C1(F)F
[1]
  outcome: inactive
[2]
  outcome: inactive
[3]
  outcome: inactive
[4]
  outcome: inactive
[5]
  outcome: inactive
[6]
  outcome: inactive

## CCc1cccc(CC)c1NC(=O)C(=O)O
[1]
  outcome: inactive
[2]
  outcome: inactive
[3]
  outcome: inactive
[4]
  outcome: inactive
[5]
  outcome: inactive
[6]
  outcome: inactive

## COC(=O)C(F)(F)C(F)(F)C(F)(F)C(F)(F)C(F)(F)F
[1]
  outcome: inactive
[2]
  outcome: inactive
[3]
  outcome: inactive
[4]
  outcome: inactive
[5]
  outcome: inactive
[6]
  outcome: inactive

## Nc1ccc(O)c(C(=O)O)c1
[1]
  outcome: inactive
[2]
  outcome: inactive
[3]
  outcome: inactive
[4]
  outcome: inactive
[5]
  outcome: inactive
[6]
  outcome: inactive

## FC(F)(F)C(F)(F)C(F)(F)C(F)(F)I
[1]
  outcome: inactive
[2]
  outcome: inactive
[3]
  outcome: inactive
[4]
  outcome: inactive
[5]
  outcome: inactive
[6]
  outcome: inactive

## Cc1ccc2ccc3ccc(C)cc3c2c1
[1]
  outcome: inactive
[2]
  AC50: 61.3 µM (active)
[3]
  outcome: inactive
[4]
  outcome: inactive
[6]
  outcome: inactive

## C=Cc1ccc(O)c(OC)c1
[1]
  outcome: inactive
[2]
  AC50: 6.89 µM (active)
[3]
  outcome: inactive
[4]
  outcome: inactive
[6]
  outcome: inactive

## CCOC=O
[1]
  outcome: inactive
[2]
  outcome: inactive
[3]
  outcome: inactive
[4]
  outcome: inactive
[5]
  outcome: inactive
[6]
  outcome: inactive

## N=C(N)c1ccc(OCCCCCOc2ccc(C(=N)N)cc2)cc1
[1]
  AC50: 87.5 µM (active)
[2]
  AC50: 0.732 µM (active)
[3]
  AC50: 34.4 µM (active)
[7]
  outcome: inactive
[8]
  outcome: inactive
[9]
  outcome: inactive
[5]
  outcome: inactive
[6]
  outcome: inactive

## O=CC(F)(F)C(F)(F)C(F)(F)F
[1]
  outcome: inactive
[2]
  outcome: inactive
[3]
  outcome: inactive
[4]
  outcome: inactive
[6]
  outcome: inactive

Reference: PubChem BioAssay (EPA / NIEHS)
